Tb PFK block: qHTS Assay to Find Inhibitors of T. brucei phosphofructokinase; ATP-dependent 6-phosphofructokinase (Trypanosoma brucei brucei), O15648; T. brucei PFK, ADP-Glo luminescence; Potency, µM (titrated, usually from 57.5 µM), most hits filed as inhibitors; actives 0.17% (n = 330,000); AID 485367, 2010; further: nearly all actives have a fitted effect of over 60% in size
Target sequence (O15648 whole entry, looked up): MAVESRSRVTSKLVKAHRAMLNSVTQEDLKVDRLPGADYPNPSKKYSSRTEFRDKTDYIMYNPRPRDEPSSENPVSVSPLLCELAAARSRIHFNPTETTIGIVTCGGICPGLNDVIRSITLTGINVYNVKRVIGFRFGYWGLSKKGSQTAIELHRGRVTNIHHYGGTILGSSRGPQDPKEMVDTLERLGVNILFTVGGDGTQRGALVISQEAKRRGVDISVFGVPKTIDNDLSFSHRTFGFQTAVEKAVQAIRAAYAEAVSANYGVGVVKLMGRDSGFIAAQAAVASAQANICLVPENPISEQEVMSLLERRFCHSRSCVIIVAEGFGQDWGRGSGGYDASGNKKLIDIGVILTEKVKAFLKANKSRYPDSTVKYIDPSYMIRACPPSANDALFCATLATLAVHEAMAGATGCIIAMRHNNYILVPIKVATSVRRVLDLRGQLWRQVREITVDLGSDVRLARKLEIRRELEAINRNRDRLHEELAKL
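1.25 nM PFK with 0.5 mM F6P and 0.1 mM ATP in 0.1 M TEA pH 8.0, 5 mM MgCl2, incubated 45 min at room temperature; ADP measured by ADP-Glo luminescence; compounds titrated up to 57 uM.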
Rango-impB inh: qHTS Assay for Inhibitors of Rango (Ran-regulated importin-beta cargo) - Importin beta complex formation; Importin subunit beta-1 (Homo sapiens), Q14974; Rango CFP/YFP FRET sensor + importin beta, 45 min; Potency, µM (titrated, usually from 92.2 µM); actives 0.031% (n = 340,000); calls by dose curve; further: nearly all actives have a fitted effect of over 15% in size
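FRET biosensor Rango (snurportin 1 IBB between N-terminal EYFP and C-terminal Cerulean), 50 nM in PBS/1 mM DTT/0.02% Tween-20/0.1% BSA, preincubated 5 min RT with compound; 0.125 microM importin beta added, 45 min RT, CFP/YFP FRET ratio read.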
ELG1 repair inh: qHTS screen for small molecules that inhibit ELG1-dependent DNA repair in human embryonic kidney (HEK293T) cells expressing luciferase-tagged ELG1; actives 2.3% (n = 330,000); HEK293T ELG1-luciferase reporter, luminescence, 16 h; DNA damage induced by 5-fluorouridine; Potency, µM (doses to about 46.1 µM), usual class: inhibitors; further: nearly all actives have a fitted effect of over 55% in size
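HEK293T cells expressing luciferase-tagged ELG1 (2,000/well) received 5-Fluorouridine plus compound or DMSO for 16 hr at 37 °C. Luciferase was read by ONE-Glo luminescence after 30 min at room temperature.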
PGK inhibitor: qHTS Assay to Find Inhibitors of Phosphoglycerate Kinase; Phosphoglycerate kinase, glycosomal (Trypanosoma brucei brucei), P07378; PGK/GAPDH coupled, Kinase-Glo luminescence, 60 min; Potency, µM (top dose mostly 57.5 µM), most hits filed as inhibitors; actives 0.043% (n = 380,000); AID 602233, 2012; further: nearly all actives have a fitted effect of over 60% in size
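Luminescent ATP detection (Kinase-Glo Plus) follows a 60-minute room-temperature incubation, with wells lacking PGK as controls. Buffer: 100 mM TEA (pH 7.6), 5 mM MgCl2, 0.01% Tween-20. Coupling enzyme GAPDH (100 nM final) supplies unstable 1,3-BPG in-well.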
Rango dissoc inh: qHTS Assay for Inhibitors of RanGTP induced Rango (Ran-regulated importin-beta cargo) - Importin beta complex dissociation; Snurportin-1 (Homo sapiens) + GTP-binding nuclear protein Ran (Homo sapiens) + Importin …; Biochemical FRET Rango-importin beta, RanGTP-induced dissociation; Potency, µM (highest dose often 46.1 µM); actives 0.071% (n = 340,000); calls by dose curve; further: nearly all actives have a fitted effect of over 45% in size
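Quantitative HTS using a FRET biosensor: 0.1 uM Rango, 0.25 uM importin beta, 0.6 uM Ran, 2 mM GTP, 0.2 uM RCC1 final, PBS with DTT, Tween-20 and BSA. Post-read taken 45 min after Ran addition.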
PKM2 activator: qHTS Assay for Activators of Human Muscle isoform 2 Pyruvate Kinase; AID 1631, 2009; Pyruvate kinase PKM (Homo sapiens), P14618; actives 0.34% (n = 260,000); purified PKM2, Kinase-Glo ATP luminescence, activation; response scale: 0% is enzyme alone, no compound; Potency, µM (highest dose often 57.5 µM), usual class: activators; further: nearly all actives have a fitted effect of over 55% in size
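Kinase-Glo luminescence reports ATP generated from ADP (0.1 mM) and PEP (0.5 mM) by purified hPK-M2 after 1 h at room temperature, pH 7.2 imidazole buffer; intermediate enzyme activity allows detecting inhibitors and activators.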
A number is an active result; . = inactive; ? = inconclusive; / = no result shown; [ ] = dose if it differs, or a comment. Rows were chosen to be rich in hits. Some 2.4% of all compounds tested hit in one or more screens of this group. Unless noted, the call rests on the fitted dose curve; in most records, active means well fitted curve in the direction sought with a large enough effect; inconclusive means small, poorly fitted or top-dose-only effect, or another doubt; inactive means no such curve, though single readings can be large; an effect the other way counts as inactive or inconclusive.

SMILES	Tb PFK block	Rango-impB inh	ELG1 repair inh	PGK inhibitor	Rango dissoc inh	PKM2 activator
COC(=O)[C@@]1(Cc2ccc(F)cc2)[C@H]2c3cc(C(=O)N4CCCC4)n(Cc4ccc(C)o4)c3C[C@H]2CN1C(=O)c1ccccc1	/	/	/	/	/	13µM
Cn1nc(C(=O)Nc2cccc(C(=O)NC3CC3)c2)c2ccccc2c1=O	.	.	.	.	.	/
CC1=C/C(=C\c2ccc(Br)o2)C(=O)O1	?	.	.	10µM	.	.
CCOC(=O)N1CCN(C(=O)CCCCCn2c(=S)[nH]c3cc4c(cc3c2=O)OCO4)CC1	.	.	?	.	.	.
CCOC(=O)c1ccccc1NC1(c2ccc(OC)cc2)C(=O)c2ccccc2C1=O	/	/	/	.	/	/
Cc1ccc2c(CN3CCN(S(=O)(=O)c4ccc5c(c4)OCCO5)CC3)cc(=O)oc2c1C	.	.	15µM	.	.	.
O=C(CCCn1c(=S)[nH]c2cc3c(cc2c1=O)OCO3)N1CCN(c2ccccc2)CC1	.	.	.	.	.	.
COc1ccc(C(CNC(=O)c2cccc(S(=O)(=O)N3CCOCC3)c2)N2CCCC2)cc1 (stereo not drawn)	.	.	.	.	.	/
Cc1cc(Cl)c(S(=O)(=O)N2CCCCCC2)cc1OCC(=O)NC1CCCCC1	.	.	9.2µM	.	.	.
CCOc1cc(/C=C2\SC(=NC)N(C)C2=O)cc(Cl)c1OC(C)=O	.	?	.	.	4.6µM[inhibitor]	/
CC(C)Nc1ccc(-c2nc(-c3ccco3)no2)cc1[N+](=O)[O-]	/	/	/	.	/	/
COc1ccc(OC)c(NC(=O)C2CCN(Cc3cnn(-c4ccccc4)c3-n3cccc3)CC2)c1	.	.	23µM	.	.	.
COc1ccc(N(Cc2ccccc2)C(=O)c2nc(S(C)(=O)=O)ncc2Cl)cc1	/	/	/	.	/	/
CC(C)C(=O)c1cc2c(cc1NC(=O)Nc1cccc3ccccc13)OCCO2	.	/	23µM	/	/	.
Cc1ccc(CN(Cc2cccnc2)C(=O)CN2C(=O)COc3ccccc32)o1	.	.	?	.	.	28µM
COc1ccc(-c2cnc(C(N)=O)c(=O)[nH]2)cc1	/	/	/	.	/	/
COc1ccc(CN(C)C(C)C(=O)Nc2ccc([N+](=O)[O-])cc2Cl)cc1OC (stereo not drawn)	.	.	9.2µM	.	.	.
COc1ccc(C2=NS(=O)(=O)N(C)C(C(=O)N3CCc4ccccc4C3)=C2)cc1OC	.	?	18µM	.	?	.
Cc1ccc(Cl)cc1N1CCN(CCCNC(=O)Cn2ncc3c([nH]c4ccccc43)c2=O)CC1	/	/	/	.	/	/
CC(=O)N1N=C(c2ccc(C)cc2)CC1c1ccco1 (stereo not drawn)	.	.	?	.	.	?
NS(=O)(=O)c1ccc(CNC(=O)Cc2ccsc2)cc1	/	.	/	.	.	/
O=C(Nc1cccc(S(=O)(=O)C(F)F)c1)c1ccc(S(=O)(=O)N2CCCCC2)cc1	.	?	13µM	.	.	.
COc1ccc(-c2cn(-c3ccc(Br)cc3)c3[n+]2CCS3)cc1	.	.	.	.	.	.
CCC(C)(C)c1ccc(OCCCC[n+]2cccc(C)c2)c(C(C)(C)CC)c1	.	.	7.3µM	.	.	.
COc1ccc(S(=O)(=O)N2CCCCCC2)cc1	.	.	.	.	.	.
CN(C)c1ccc(/C=C/c2nc(-c3ccccc3O)n(-c3ccccc3)n2)cc1	/	/	/	.	/	/
COc1cc(C(=O)NC(=S)NNC(=O)c2ccc3c(c2)OCO3)cc(OC)c1OC	.	.	16.4µM	.	.	.

Screening data deposited in PubChem BioAssay by National Center for Advancing Translational Sciences (NCATS).
